HepG2 tox: HepG2 cytotoxicity, counter-screen for TGF-b inhibitors; HepG2 CAGA-GFP viability, ATP luminescence, 18 h; Potency, µM (highest dose often 46.1 µM), actives largely listed as cytotoxic; 0.76% of 410,000 active
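HepG2 CAGA-GFP cells (1000/well, DMEM with 1% FBS) received compound, then TGF-beta at 500 pg/mL final, and were incubated 18 hours at 37 degrees C. Viability was read by CellTiter-Glo luminescence. Media-only wells were set as complete cell-killing and DMSO as no toxicity.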
ATXN2 expr inh: inhibitors of ATXN2 expression; HEK-293 ATXN2-luciferase reporter, luminescence, 24 h; Potency, µM (series often up to 57 µM), most hits filed as inhibitors; 0.72% of 360,000 active; AID 1745845; also: nearly all actives have a fitted effect of over 55% in size
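ATXN2-luciferase reporter cells (luciferase flanked by upstream and downstream ATXN2 gene portions) were treated 24 h at 37 °C with compounds at up to 57 uM. SteadyGlo luminescence gave expression; GF-AFC fluorescence gave viability.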
ATXN viability: cell viability loss in ATXN counter-screen; AID 651635; 0.49% of 400,000 active; S2 cells (HEK-293 line with an ATXN2-luciferase reporter) viability, CellTiter-Fluor protease fluorescence, 24 h; Potency, µM (doses to about 56.7 µM), usual class: cytotoxic; also: nearly all actives have a fitted effect of over 40% in size
RORg inh: ROR gamma (mouse) transcription inhibition; P51450; Drosophila S2 Gal4-RORgamma UAS-luciferase reporter, 20 h; Potency, µM (series often up to 53.6 µM), hits mostly inhibitors; 5.4% of 310,000 active; AID 2551; also: nearly all actives have a fitted effect of over 60% in size
Target sequence (P51450 whole entry, looked up, the tested form may be a part): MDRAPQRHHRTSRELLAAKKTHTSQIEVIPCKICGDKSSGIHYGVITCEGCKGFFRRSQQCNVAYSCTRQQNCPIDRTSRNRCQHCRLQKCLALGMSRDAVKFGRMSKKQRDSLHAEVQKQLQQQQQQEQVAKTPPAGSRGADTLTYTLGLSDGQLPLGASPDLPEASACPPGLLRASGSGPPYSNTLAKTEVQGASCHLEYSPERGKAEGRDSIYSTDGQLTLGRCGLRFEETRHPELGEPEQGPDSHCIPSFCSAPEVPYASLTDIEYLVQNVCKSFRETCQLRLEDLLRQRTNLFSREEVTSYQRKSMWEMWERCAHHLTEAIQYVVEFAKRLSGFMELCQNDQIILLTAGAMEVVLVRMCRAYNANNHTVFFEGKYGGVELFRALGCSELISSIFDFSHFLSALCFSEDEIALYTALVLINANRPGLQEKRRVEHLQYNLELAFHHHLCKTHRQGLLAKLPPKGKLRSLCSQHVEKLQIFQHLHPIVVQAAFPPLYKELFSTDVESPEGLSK
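Stably transfected Drosophila Schneider cells are the test system, with ROR gamma fused to Gal4 and luciferase under UAS control; luminescence is read after 20 hr of 700 uM copper sulfate induction at ambient temperature.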
Gal4-VP16 FLuc: inhibits Gal4-VP16 luciferase reporter, ROR gamma counter-screen. Drosophila S2 Gal4-VP16 UAS-luciferase, luminescence, 20 h. Potency, µM (top dose mostly 53.6 µM), most hits filed as inhibitors. 3.5% of 310,000 active;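 also: Gal4-VP16 expression switched on by copper sulfate through the metallothionein promoter; nearly all actives have a fitted effect of over 50% in size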
TGFb inhibitor: TGF-b pathway inhibition | HepG2 CAGA-GFP TGF-b/SMAD3 reporter, GFP fluorescence, 18 h; TGF-beta stimulated, 500 pg/mL final | Potency, µM (doses to about 46.1 µM), usual class: inhibitors | 1.2% of 410,000 active; also: nearly all actives have a fitted effect of over 65% in size
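GFP signal (ex488/em500-530) from TGF-beta-stimulated HEPG2 CAGA-GFP cells, 500 pg/mL final, 18 h at 37 degrees C in DMEM plus 1% FBS, normalized to unstimulated and DMSO-stimulated controls.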
Of the large screens only hits and unclear results are named; the others gave an inactive call. Sampled rows, rich in hits. Any-hit rate of the full collection: about 6.1%. Calls follow the shape of the dose curve; as a rule, active = well fitted curve in the direction sought with a large enough effect; inconclusive = small, poorly fitted or top-dose-only effect, or another doubt; inactive = no such curve, though single readings can be large; an effect the other way counts as inactive or inconclusive.

COc1ccc(C(=O)N/N=C(/C)c2ccc(N3CCCCC3)cc2)cc1	none
COc1ccc(C(=O)N/N=C/C(=O)c2ccccc2)cc1	none (no result: RORg inh, Gal4-VP16 FLuc)
CC(NC(=O)CCc1nnc(-c2ccc(-c3ccccc3)cc2)o1)c1nc2ccccc2[nH]1 (centres undefined)	ATXN2 expr inh 3.8µM, Gal4-VP16 FLuc inconclusive
CCOc1ccc2nc(C)cc(Nc3cccc([N+](=O)[O-])c3)c2c1	ATXN2 expr inh 28µM, RORg inh inconclusive, Gal4-VP16 FLuc inconclusive, TGFb inhibitor inconclusive (no result: ATXN viability)
N/C(=N\c1nc2ccccc2o1)NC(=O)c1ccccc1Br	RORg inh 0.89µM
CC(=O)NC1=C(N(C)C2CCS(=O)(=O)C2)C(=O)c2ccccc2C1=O (centres undefined)	ATXN2 expr inh inconclusive, ATXN viability inconclusive, RORg inh 2.5µM, Gal4-VP16 FLuc 7.9µM, TGFb inhibitor inconclusive
Cc1cccc(OCC(=O)Nc2c(C(=O)N3CCN(c4ccccc4F)CC3)oc3ccccc23)c1	TGFb inhibitor inconclusive (no result: ATXN2 expr inh, ATXN viability, RORg inh, Gal4-VP16 FLuc)
COc1cc(C(=O)NCCc2nc3ccccc3n2C)cc(OC)c1OC	none
CC1=NN(c2ccccc2)C(=O)/C1=C/C=C/C=C/N(C)C	ATXN2 expr inh inconclusive, ATXN viability 14.1µM
Cc1nc(C)c(-c2csc(NCc3ccccc3)n2)s1	none
O=C1CC(c2nc3ccccc3n2CCCCOc2ccccc2)CN1c1ccccc1Cl (centres undefined)	ATXN2 expr inh inconclusive, ATXN viability 28µM, TGFb inhibitor inconclusive (no result: RORg inh, Gal4-VP16 FLuc)
Cc1nnc(SCC(=O)Nc2nnc(-c3ccccc3)o2)s1	none (no result: RORg inh, Gal4-VP16 FLuc)
O=C1CC(c2ccc3c(c2)OCO3)c2cc(O)ccc2O1 (centres undefined)	none (no result: HepG2 tox, ATXN2 expr inh, ATXN viability, TGFb inhibitor)
Cc1ccc(C(=O)NC(=S)NCCCN2CCOCC2)cc1	RORg inh 18µM, TGFb inhibitor inconclusive
Cc1ccc(CNC(=S)Nc2ccc(C)c([N+](=O)[O-])c2)cc1	RORg inh 6.3µM, Gal4-VP16 FLuc 3.5µM
CCCCc1ccccc1NC(=S)NC1CCCC1	ATXN2 expr inh inconclusive, RORg inh 3.2µM, Gal4-VP16 FLuc 4.5µM, TGFb inhibitor inconclusive
CCN(CC(=O)Nc1sc2c(c1C#N)CCCC2)Cc1nc2ccccc2c(=O)[nH]1	RORg inh 5.6µM, Gal4-VP16 FLuc inconclusive
S=c1[nH]c2ccccc2n2cccc12	RORg inh 0.89µM, Gal4-VP16 FLuc 5.6µM
O=C(N/N=C/c1ccccn1)c1cccc(S(=O)(=O)Nc2ccccc2Cl)c1	RORg inh 20µM, Gal4-VP16 FLuc inconclusive
O=C(N/N=C\c1ccc([N+](=O)[O-])s1)c1cncc(Br)c1	HepG2 tox 3.55µM, ATXN2 expr inh 10µM, ATXN viability 28.2µM, RORg inh 0.708µM, Gal4-VP16 FLuc 1.12µM, TGFb inhibitor 6.31µM
O=C(COc1ccc2oc(-c3ccccc3)cc(=O)c2c1)Nc1ccccc1	RORg inh 13µM, Gal4-VP16 FLuc inconclusive
O=[N+]([O-])c1ccccc1/C=C/c1ccnc2ccccc12	none (no result: ATXN2 expr inh, ATXN viability, RORg inh, Gal4-VP16 FLuc)
CCOc1cc(CNC(C)(C)CO)cc(Br)c1OCc1ccc(Cl)cc1Cl	HepG2 tox 12.6µM, ATXN2 expr inh inconclusive, RORg inh inconclusive, Gal4-VP16 FLuc inconclusive, TGFb inhibitor inconclusive (no result: ATXN viability)
Cc1ccc(C2CC(c3ccccc3)=NN2C(=S)Nc2ccccc2)o1 (centres undefined)	none
O=C(NCc1nnc2n1CCN(C(=O)/C=C/c1ccccc1)CC2)c1cccc(F)c1	none (no result: HepG2 tox, ATXN2 expr inh, RORg inh, Gal4-VP16 FLuc, TGFb inhibitor)
Cc1cc2[nH]c(=O)cc(-c3ccccc3)n2n1	RORg inh 11µM, Gal4-VP16 FLuc 18µM (no result: ATXN2 expr inh)
COc1cccc(NC(=O)c2oc3ccc(S(=O)(=O)N(C)C4CCCCC4)cc3c2C)c1	TGFb inhibitor inconclusive (no result: ATXN2 expr inh, ATXN viability, RORg inh, Gal4-VP16 FLuc)
O=C(C#Cc1ccccc1)Nc1ccc(F)cc1	TGFb inhibitor inconclusive
CC(=O)c1ccc(NC(=S)Nc2ccc(N3CCOCC3)cc2)cc1	none
Cc1cccc2sc(NNC(=O)C3COc4ccccc4O3)nc12 (centres undefined)	RORg inh 6.3µM, Gal4-VP16 FLuc 11µM

Screens: PubChem BioAssay, National Center for Advancing Translational Sciences (NCATS)
